The list is a sample of the results.
aSyn UTR act: Activators working through SNCA 5'UTR binding (MLPCN); alpha-synuclein 5'UTR reporter, activators screen; activity score, % (tested at 7.5 µM), hits read low; 300,000 tested, 7.1% active; AID 1814; in the data active = activity score below about -60%
* = called active by the depositor.

SMILES	aSyn UTR act
COc1ccc2cc(CN(CC3CCCO3)C(=O)Nc3ccccc3OC)c(=O)[nH]c2c1 (configuration not stated)	66
Cc1nn(-c2ccccc2)c(/N=C/c2ccccc2O)c1-c1ccccc1	-176*
COc1cccc(OCc2cc(/C=N/Nc3ccc(C(=O)O)cc3)ccc2OC)c1	-92*
COCCNC(=O)/C(C#N)=C/c1cc(C)n(C2CCCCC2)c1C	-101*
C=CCn1c(O)c(N=NC(=S)Nc2ccccc2C)c2cc(S(=O)(=O)N3CCOCC3)ccc21	80
O=C(Nc1ccccc1)c1csc(-c2ccccc2)n1	-170*
CN1CCN(CC(=O)N(C)c2nc(-c3ccccc3)cs2)CC1	-150*
Cc1cc(C(=O)CN2C(=O)C(=O)N(Cc3ccccc3)C2=O)c(C)n1-c1ccc2c(c1)OCCO2	-74*
CCOC(=O)N/N=C/c1c(C)nn(-c2ccccc2Cl)c1Cl	-91*
O=C(Nc1cnc2ccccc2c1)C1COc2ccccc2O1 (configuration not stated)	-167*
Cc1ccc(OCCSc2nc(N)cc(N)n2)cc1	-120*
CCOc1cc(CNc2ccc(N3CCCC3)cc2)cc(Cl)c1OC	-67*
CCC(=O)Nc1ccc(NC(=O)c2ccccn2)cn1	-88*
Cc1no[n+]([O-])c1COc1ccccc1/C=N/n1nnnc1N	-99*
Cc1ccc2c(c1)C1CN(C)CCC1N2C(=O)Nc1ccc(Cl)cc1 (configuration not stated)	-66*
S=C(NCCc1ccccc1)Nc1cnc2ccccc2c1	-115*
O=C(/C=C/Nc1ccc(F)c(Cl)c1)c1ccccc1	-211*
CCc1c(C)nc2ncnn2c1Nc1ccc(C(C)=O)cc1	-112*
C(#Cc1ccc2c(c1)COc1c3ccccc3nn1-2)c1ccccc1	-208*
CCOc1ccc(NC(=S)NCCCn2ccnc2)cc1	-77*
CC(=O)c1ccc(NC(=O)CCc2c(C)nc3ncnn3c2C)cc1	-69*
COc1ccc2oc(-c3ccc(C)c(NC(=O)c4ccc(N5CCOCC5)c([N+](=O)[O-])c4)c3)nc2c1	-95*
COc1ccc(C(=O)Nn2c(SCc3cccc([N+](=O)[O-])c3)nc3ccccc3c2=O)cc1	66
Cc1ccc(/C=C/C(=O)Nc2cc(C)on2)cc1	-227*
O=C(N/N=C/c1ccccc1F)NC1CCCCC1	-130*
SMILES	aSyn UTR act
CCn1ncc(/C=N\NC(=O)c2csc3ccccc23)c1C	-66*
NC(=O)c1ccc(NC(=O)c2ccc3c(c2)OCO3)cc1	-139*
O=C1c2ccccc2C(O)N1c1ccc(Cl)cc1 (configuration not stated)	-67*
Cc1ccc(/C=N/n2c(C)nc3ccccc3c2=O)s1	-90*
CCC(C)(C)C1CCC(=NNc2nc3ccccc3[nH]2)CC1 (configuration not stated)	-69*
COc1ccc(CNC(=O)C2COc3ccccc3O2)cc1 (configuration not stated)	-62*
Cc1ccc(N/C=C/C(=O)c2ccc(C)cc2)cc1	-241*
CCOC(=O)c1cnc2c(ccc3ccccc32)c1NCCO	-96*
N/C(CS(=O)(=O)c1ccccn1)=N\OC(=O)c1ccccc1Cl	-114*
CCOC(=O)Cc1csc(NC(=O)c2ccco2)n1	-162*
Cc1ccc(-c2ccc(NC(=O)C3C4C=CC(C4)C3C(=O)O)cc2)o1 (configuration not stated)	-181*
O=C(COC(=O)c1cccs1)c1ccc2ccccc2c1	-121*
COc1cc(/C=C/c2nc3ccccc3c(=O)[nH]2)cc(OC)c1OC	-84*
COc1ccc(C(=O)CC(=O)c2ccc(F)cc2)cc1	-165*
O=C1NC(c2ccccc2Br)=N/C1=C\c1ccco1	-165*
COc1ccc(C(=O)c2ccc(OC)cc2O)c(O)c1	-120*
COc1ccc2sc(NC(=O)CC(C)C)nc2c1	-120*
O=C(O)c1ccc(N=NNc2cccc([N+](=O)[O-])c2)cc1	-107*
CCc1ccc(NC(=O)[C@H](C)NC(=O)C2CCN(C(=O)[C@@H](N)Cc3ccccc3)CC2)cc1	-84*
N/C(=N\OC(=O)COc1ccc2ccccc2c1Br)c1ccncc1	-92*
Cc1ccc(C2CC(c3ccccc3)=NN2c2ccccc2)o1 (configuration not stated)	-232*
c1ccc2c(CCNc3ncnc4nc[nH]c34)cccc2c1	-92*
CCOc1ccc(N=C(/C(C(=O)C(=O)N2CCOCC2)=C(/O)c2ccccc2)c2ccccc2)cc1	-203*
O=C(Nc1ccccn1)C1COc2ccccc2O1 (configuration not stated)	-177*
Cc1ccc2oc(-c3cccc(NC(=S)NC(=O)c4cccs4)c3)nc2c1	-153*
SMILES	aSyn UTR act
COc1ccc(C(=O)N/N=C(/C)c2cccc(NC(=O)C(F)(F)F)c2)cc1	-108*
Cc1ccc(Cn2nnnc2CN2CCC(c3nc4ccc(Cl)cc4[nH]3)CC2)cc1	78
CC1(C)N=C(N)N=C(N)N1c1ccccc1	99
Cc1cc(N/N=C/c2ccc(O)cc2O)nc(-c2ccccc2O)n1	75
Cc1nc(N)nc(N)c1CCCc1ccc(Cl)c(Cl)c1	92
N#C/C(=C(/O)COc1ccccc1)c1nc2ccccc2s1	-63*
Cc1cc(C)c2ccc(N)nc2c1O	65
COc1cccc(C(=O)Nc2cccc(-c3ccc(N4CCOCC4)nn3)c2)c1	-72*
c1ccc(Cn2c(-c3ccco3)nc3nc4ccccc4nc32)cc1	-215*
Cc1c(C(=O)N(C)c2ccc(Cl)cc2)cnn1-c1ccccc1	-64*
Cc1ccc2nc(SC(C)C(=O)N3CCCC3)[nH]c2c1 (configuration not stated)	-75*
CCN(CC)CCOC(=O)c1c(C)oc2ccc(OC)cc12	-112*
CN(C)CCNc1ncnc2c1cnn2-c1ccc(Cl)cc1	-93*
Cc1cccc(CN2C(=O)/C(=C\c3ccc(C(=O)NCCCN4CCN(C)CC4)cc3)Oc3ccccc32)c1	95
Cc1ccc(NC(=O)Cc2noc3ccccc23)nc1	-69*
COc1ccc(-c2nnc(SCc3nc4ccccc4s3)n2C(C)C)cc1	-107*
Cc1c(OCc2ccccc2)c(=O)ccn1Cc1ccccc1	-111*
Cc1cc(C(=O)Nc2sc3c(c2C#N)CCCC3)no1	-81*
CCCSc1nnc(-c2ccccc2N)c(=O)[nH]1	-70*
CC(=O)Nc1ccc(NC(=O)CN(c2cccc([N+](=O)[O-])c2)S(C)(=O)=O)cc1	69
Cc1ccc(-c2csc(N)n2)s1	-71*
CC(C)(C)c1ccc(C(=O)Nc2ccc([N+](=O)[O-])cn2)cc1	-72*
Fc1ccccc1CSc1nc2ncc(Br)cc2[nH]1	-127*
c1ccc(-c2nc3ccccc3o2)nc1	-70*
Cc1ccc2cc(CN(CCN(C)C)C(=O)Nc3ccc(Cl)cc3)c(=O)[nH]c2c1	-83*
SMILES	aSyn UTR act
COc1ccccc1C(=O)Nc1nnc(-c2ccccc2)s1	-153*
Cc1cc(C(=O)Nc2ccc3c(c2)OCO3)no1	-107*
Cc1cc(NC(=O)c2cccc(Br)c2)n[nH]1	-141*
Cc1csc(NC(=O)CSc2ccccc2F)n1	-88*
COc1ccccc1C1CCN(c2ccc([N+](=O)[O-])c(OC)c2)CC1	-75*
Cc1cccc(/C=C(\c2nc3ccccc3[nH]2)S(=O)(=O)c2ccccc2)c1	-118*
CN(C)Cc1ccccc1Sc1ccc2c(c1)CCCC2	104
c1ccc(CSc2ncnc3c2cnn3-c2ccccc2)cc1	-142*
CC1=CC(c2ccccc2)=Nc2ccc(C)cc2N1	-151*
S=C(NC1CCCCC1)c1ccc2c(c1)OCO2	-65*
O=c1[nH]cnc2cc(-c3ccccc3)sc12	-95*
CCC(=O)Nc1ccc(NC(=S)NC(=O)/C=C/c2ccccc2)cc1	-62*
CC(C)COc1ccc(-c2cc(C(=O)NN)[nH]n2)cc1	-83*
